Source: PubChem BioAssay
Activity calls are given as the source filed them.

Legend:
[1] = anti-His antibody binders, primary screen, artefact control for SMM control protein annotation, biochemical, small-molecule microarray, 635 nm fluorescence (AID 1128); settings: anti-His Alexa647 antibody binding, higher = more signal;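 note: score merges feature fluorescence with signal-to-noise for each printed compound spot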
[2] = tested on: Human papillomavirus type 1a E7 protein (residues 1-88); assay: HPV1a E7 small-molecule binders, primary screen, biochemical, small-molecule microarray, residues 1-88, 635 nm (AID 1129); settings: small-molecule microarray binding, fluorescence 635 nm; higher = more signal
[3] = molecular target: Focal adhesion kinase 1 (Homo sapiens) (UniProt Q05397); assay: small-molecule microarray binders of FAK, primary screen, biochemical, 635/667 nm fluorescence, BSA, DTT (AID 1130); settings: PTK2 binding, 635 nm fluorescence, higher = more signal;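 note: composite of spot emission at 667 nm and signal to noise over triplicate slides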
[4] = tested on: Fibrinogen (Alexa647-labelled); assay: fibrinogen binders on compound microarrays, profiling panel, artefact control for SMM control-protein annotation, biochemical, small-molecule microarray, 635/667 nm fluorescence (AID 1131); settings: fibrinogen-A647 binding fluorescence, higher = more signal;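 note: z-score merges 667 nm fluorescence with per-spot signal-to-noise over triplicate slides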
[5] = molecular target: Follistatin (Homo sapiens) (UniProt P19883); assay: follistatin binders on small-molecule microarrays, primary screen, biochemical, small-molecule microarray, 635/667 nm fluorescence (AID 1132); settings: FST binding, 635 nm fluorescence, higher = more signal
[6] = molecular target: Fibroblast growth factor 2 (Homo sapiens) (UniProt P09038); assay: FGF2 binders on small-molecule microarrays, primary screen, biochemical, small-molecule microarray, 635/667 nm fluorescence (AID 1133); settings: small-molecule microarray binding, FGF2, fluorescence 635/667; higher = more signal
[7] = mitochondrial membrane potential change in A549 cells, profiling panel, cell-based, JC-1 fluorescence, basal, 24 h, 100 nL (AID 1138); settings: higher = more signal;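 note: A549 lung adenocarcinoma cells under basal conditions with no added stimulus; test concentration not given here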
Lefty1 = Lefty1 binders on small-molecule microarrays, primary screen, biochemical, small-molecule microarray, 635/667 nm fluorescence (AID 1139); settings: small-molecule microarray binding, fluorescence 635/667; higher = more signal
[8] = tested on: wheat germ agglutinin (Triticum aestivum), Alexa647-labelled; assay: wheat germ agglutinin binders on compound microarrays, profiling panel, artefact control for SMM control-protein annotation, biochemical, small-molecule microarray, 635/667 nm fluorescence (AID 1140); settings: WGA-A647 binding, 635 nm fluorescence, higher = more signal;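 note: score merges 667 nm feature emission with signal to noise over triplicate slides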
[9] = molecular target: Luciferin 4-monooxygenase (Photinus pyralis) (UniProt P08659); assay: firefly luciferase enzyme inhibitors, primary screen, biochemical, luminescence, purified enzyme, 2006 set (AID 1141); settings: SteadyGlo luminescence, 30 min, higher = more signal, called active from +8 up or from −8 down;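 note: cell-free assay with purified firefly luciferase at 100 ng per well in PBS; test concentration not given here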
Luciferin 4-monooxygenase (Photinus pyralis), sequence (P08659 whole entry, looked up): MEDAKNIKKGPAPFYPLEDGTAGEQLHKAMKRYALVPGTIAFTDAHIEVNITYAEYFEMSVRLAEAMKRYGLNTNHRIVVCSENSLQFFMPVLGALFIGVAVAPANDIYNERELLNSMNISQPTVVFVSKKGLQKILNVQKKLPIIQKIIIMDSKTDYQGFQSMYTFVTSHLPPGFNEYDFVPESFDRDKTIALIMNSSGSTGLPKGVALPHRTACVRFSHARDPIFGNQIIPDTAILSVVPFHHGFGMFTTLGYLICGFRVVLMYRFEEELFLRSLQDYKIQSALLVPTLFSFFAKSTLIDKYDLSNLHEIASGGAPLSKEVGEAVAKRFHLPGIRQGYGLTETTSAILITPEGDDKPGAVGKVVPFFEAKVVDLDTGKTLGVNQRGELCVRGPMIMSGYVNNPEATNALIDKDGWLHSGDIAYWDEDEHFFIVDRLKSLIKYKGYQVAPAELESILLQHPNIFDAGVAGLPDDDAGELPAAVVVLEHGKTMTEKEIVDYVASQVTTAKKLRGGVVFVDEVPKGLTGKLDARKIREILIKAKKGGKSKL

Focal adhesion kinase 1 (Homo sapiens), sequence (Q05397 whole entry, looked up): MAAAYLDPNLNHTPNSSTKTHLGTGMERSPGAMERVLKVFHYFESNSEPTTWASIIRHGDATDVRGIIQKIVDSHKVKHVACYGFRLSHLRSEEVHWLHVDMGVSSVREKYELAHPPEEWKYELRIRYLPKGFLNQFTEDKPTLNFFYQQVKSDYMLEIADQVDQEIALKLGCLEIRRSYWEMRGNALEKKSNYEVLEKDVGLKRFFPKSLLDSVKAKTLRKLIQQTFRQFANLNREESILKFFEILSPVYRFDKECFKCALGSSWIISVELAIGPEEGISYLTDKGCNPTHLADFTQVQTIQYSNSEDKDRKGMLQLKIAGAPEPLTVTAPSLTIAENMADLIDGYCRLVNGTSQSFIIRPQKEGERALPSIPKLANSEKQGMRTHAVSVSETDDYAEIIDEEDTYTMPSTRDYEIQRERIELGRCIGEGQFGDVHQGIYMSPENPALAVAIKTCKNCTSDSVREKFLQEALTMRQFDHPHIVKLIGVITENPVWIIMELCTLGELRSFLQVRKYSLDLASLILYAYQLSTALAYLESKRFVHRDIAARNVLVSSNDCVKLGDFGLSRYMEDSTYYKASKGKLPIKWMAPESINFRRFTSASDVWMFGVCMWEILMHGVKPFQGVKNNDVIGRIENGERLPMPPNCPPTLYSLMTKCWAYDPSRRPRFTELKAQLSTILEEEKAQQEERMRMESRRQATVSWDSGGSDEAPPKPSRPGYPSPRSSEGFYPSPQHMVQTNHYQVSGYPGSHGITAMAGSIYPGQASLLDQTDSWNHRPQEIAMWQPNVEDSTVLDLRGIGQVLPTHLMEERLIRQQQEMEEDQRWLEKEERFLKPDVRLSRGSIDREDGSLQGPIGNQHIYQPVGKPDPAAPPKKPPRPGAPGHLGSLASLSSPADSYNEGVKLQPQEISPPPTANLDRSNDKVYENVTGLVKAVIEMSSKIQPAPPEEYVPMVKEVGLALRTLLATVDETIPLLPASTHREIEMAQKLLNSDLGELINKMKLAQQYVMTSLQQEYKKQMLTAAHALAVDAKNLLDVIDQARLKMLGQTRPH
Follistatin (Homo sapiens), sequence (P19883 whole entry, looked up): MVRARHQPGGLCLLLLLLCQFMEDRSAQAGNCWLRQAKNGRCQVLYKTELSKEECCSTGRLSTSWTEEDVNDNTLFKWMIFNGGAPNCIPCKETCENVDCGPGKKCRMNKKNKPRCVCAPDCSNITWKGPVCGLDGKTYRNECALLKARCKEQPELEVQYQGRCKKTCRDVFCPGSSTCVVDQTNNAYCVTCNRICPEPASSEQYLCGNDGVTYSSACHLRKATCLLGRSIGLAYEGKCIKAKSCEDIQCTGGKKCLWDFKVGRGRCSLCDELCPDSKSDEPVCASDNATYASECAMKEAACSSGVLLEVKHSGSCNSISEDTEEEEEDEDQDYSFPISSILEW
Fibroblast growth factor 2 (Homo sapiens), sequence (P09038 whole entry, looked up): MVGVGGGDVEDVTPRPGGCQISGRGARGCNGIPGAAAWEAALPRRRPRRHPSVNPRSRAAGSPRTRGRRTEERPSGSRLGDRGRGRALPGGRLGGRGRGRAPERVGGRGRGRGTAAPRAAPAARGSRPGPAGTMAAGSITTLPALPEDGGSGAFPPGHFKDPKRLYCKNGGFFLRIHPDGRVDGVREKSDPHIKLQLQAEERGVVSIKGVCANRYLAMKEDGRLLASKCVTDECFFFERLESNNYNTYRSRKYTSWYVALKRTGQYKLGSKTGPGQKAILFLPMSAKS

Row | Structure (SMILES) | composite z-score [1] | composite z-score [2] | composite z-score [3] | composite z-score [4] | composite z-score [5] | composite z-score [6] | z-score [7] | composite z-score (Lefty1) | composite z-score [8] | z-score [9]
1 | CO[C@H]1COC(=O)[C@@H](C)COC(=O)[C@@H](OCc2ccccc2)C=C[C@@H]1C | -0.328 | -0.869 | 0.106 | -0.648 | -0.17 | 0.193 | 0.651 | 0.0823 | -1.08 | -0.415 (inactive)
2 | COC(=O)CC=C[C@@H](C)[C@@H](C=NOC[C@@H](O)[C@H]1O[C@@H]2OC(C)(C)O[C@@H]2[C@H]1O)NS(=O)(=O)c1ccc(C)cc1 | 1.93 | 0.607 | -0.196 | -0.174 | 0.597 | 0.276 | -0.656 | 0.223 | 0.0146 | 0.543 (inactive)
3 | CCOC(=O)[C@H](Cc1ccccc1)NC(=O)CCC1CC(OC(=O)NCCc2ccc(F)cc2)CC2(CCCC(COC(=O)NCCOC)O2)O1 (stereo not given in full) | 0.384 | 1.17 | 2.79 | 0.916 | 1.01 | 0.557 | 0.671 | 1.26 | 0.526 | -0.24 (inactive)
4 | COc1ccc(O[C@@H]2[C@H](O)CO[C@@H]2C=Cc2ccccc2)cc1 | -0.198 | -0.222 | 0.166 | -0.223 | 0.409 | 0.758 | -0.464 | 0.397 | -0.124 | -0.451 (inactive)
5 | COC(=O)[C@H](C)NC(=O)CCC1CC(OC(=O)NCc2ccc3c(c2)OCO3)CC2(CCCC(COC(=O)NCc3cccc(C(F)(F)F)c3)O2)O1 (stereo not given in full) | 0.0275 | 0.741 | 0.587 | 0.387 | 0.792 | 0.63 | -0.238 | 1.15 | 0.613 | 0.969 (inactive)
6 | CO[C@H]1COC(=O)CC=C[C@@H](C)[C@H](NS(=O)(=O)c2ccc(C)cc2)COC(=O)CCC[C@@H]1C | 0.167 | -0.21 | 0.193 | 0.19 | 0.785 | 0.579 | -1.07 | 0.962 | -0.0807 | 1.03 (inactive)
7 | CCOC(=O)[C@H](Cc1ccccc1)NC(=O)CCC1CC(OC(=O)NCc2ccc3c(c2)OCO3)CC2(CCCC(COC(=O)NCCC(C)C)O2)O1 (stereo not given in full) | 0.408 | 0.57 | 0.234 | 0.894 | 0.443 | 1.06 | -0.549 | 0.722 | 0.531 | 0.906 (inactive)
8 | COC(=O)C=CCCc1coc(C=CCNC(=O)OC)n1 | 0.803 | -0.259 | 0.256 | 0.247 | 1.15 | 1.04 | -1.15 | 1.37 | 0.0559 | 0.122 (inactive)
9 | C[C@@H](c1ccccc1)N1C(=O)[C@H]2[C@H]3[C@H](O)[C@H](O)CC(=NO[C@@H]4O[C@H](CO)[C@@H](O)[C@H](O)[C@H]4O)[C@@H]3CC[C@H]2C1=O | 0.26 | 0.585 | -0.0533 | 0.19 | 0.31 | 0.281 | 0.269 | 0.351 | -0.0604 | 0.351 (inactive)
10 | CC1O[C@H]2C3=C(C(=O)[C@@H]4O[C@@H]4[C@H]3O)[C@@H]1C1[C@@H](C)OC=C3[C@H](O)C4O[C@@H]4C(=NOCc4ccccc4)[C@]312 (stereo not given in full) | 0.331 | -0.492 | -0.0962 | -1.18 | -0.117 | 0.468 | 0.476 | 0.16 | -0.911 | -0.399 (inactive)
11 | COC(=O)CC=C[C@@H](C)[C@@H](C=NO[C@@H](C)c1cn([C@H](CO)Cc2ccccc2)nn1)OC | 2.93 | 0.168 | -0.0296 | 0.578 | 0.293 | 0.411 | 0.269 | 0.579 | 0.084 | -2.11 (inactive)
12 | CCOC(=O)[C@H](CC(C)C)NC(=O)CCC1CC(OC(=O)NCc2cccc3ccccc23)CC2(CCCC(COC(=O)NCCOC)O2)O1 (stereo not given in full) | 0.427 | 1.19 | 0.175 | 0.959 | 0.602 | 0.648 | -0.157 | 0.436 | 0.167 | 0.561 (inactive)
13 | CCOC(=O)CCN1C(=O)[C@H]2[C@H]3[C@H](O)[C@H](O)CC(=NNC(=O)OCc4ccccc4)[C@@H]3CC[C@H]2C1=O | 0.553 | 0.687 | 0.538 | 0.986 | 0.937 | 0.55 | 0.319 | 0.699 | 0.304 | 0.195 (inactive)
14 | CCOC(=O)NN=C1C[C@@H](O)[C@@H](O)[C@@H]2[C@@H]3C(=O)N(Cc4ccc5c(c4)OCO5)C(=O)[C@@H]3CC[C@H]12 | -0.0164 | 0.117 | -0.243 | 0.785 | -0.176 | -0.289 | 0.0318 | 0.285 | 0.559 | 1.12 (inactive)
15 | COc1cccc([C@H]2Oc3ccc(OC)cc3C(=NO[C@@H]3O[C@H](COC(C)=O)[C@@H](OC(C)=O)[C@H](OC(C)=O)[C@H]3OC(C)=O)[C@@H]2O)c1 | 0.238 | 0.23 | 0.478 | -0.339 | -0.0006 | 0.192 | -0.172 | 0.228 | -0.639 | 0.713 (inactive)
16 | C=C(C)C(=O)OCC1CN2[C@@H](CC[C@@H](C)[C@@H]2c2ccc(Br)cc2)C(=O)O1 (stereo not given in full) | 0.0797 | 0.281 | 1.64 | 0.794 | 0.196 | 0.192 | 0.717 | 0.452 | 0.0513 | -0.0906 (inactive)
17 | CO[C@H]1COC(=O)CC=C[C@H](C)[C@@H](OC)COC(=O)[C@@H](C)COC(=O)CC=C[C@@H]1C | -0.756 | -0.699 | -0.111 | -1.26 | 1.5 | 1.77 | 0.657 | 1.55 | -1.05 | -0.454 (inactive)
